# L3MBTL1 inh = qHTS Assay for the Inhibitors of L3MBTL1. Lethal(3)malignant brain tumor-like protein 1 (Homo sapiens), Q9Y468. AlphaScreen L3MBTL1–H3K9me1 peptide binding. Potency, µM (highest dose often 57.1 µM), inactives show at the top dose activity, negative = inhibition, most hits filed as inhibitors. actives 0.66% (n = 230,000); also: potency is read from the fitted curve at half-maximal effect; % is scaled to controls: 0 for no effect and ±100 for the full control effect; nearly all actives have a fitted effect of over 60% in size
# Target sequence (Q9Y468 whole entry, looked up): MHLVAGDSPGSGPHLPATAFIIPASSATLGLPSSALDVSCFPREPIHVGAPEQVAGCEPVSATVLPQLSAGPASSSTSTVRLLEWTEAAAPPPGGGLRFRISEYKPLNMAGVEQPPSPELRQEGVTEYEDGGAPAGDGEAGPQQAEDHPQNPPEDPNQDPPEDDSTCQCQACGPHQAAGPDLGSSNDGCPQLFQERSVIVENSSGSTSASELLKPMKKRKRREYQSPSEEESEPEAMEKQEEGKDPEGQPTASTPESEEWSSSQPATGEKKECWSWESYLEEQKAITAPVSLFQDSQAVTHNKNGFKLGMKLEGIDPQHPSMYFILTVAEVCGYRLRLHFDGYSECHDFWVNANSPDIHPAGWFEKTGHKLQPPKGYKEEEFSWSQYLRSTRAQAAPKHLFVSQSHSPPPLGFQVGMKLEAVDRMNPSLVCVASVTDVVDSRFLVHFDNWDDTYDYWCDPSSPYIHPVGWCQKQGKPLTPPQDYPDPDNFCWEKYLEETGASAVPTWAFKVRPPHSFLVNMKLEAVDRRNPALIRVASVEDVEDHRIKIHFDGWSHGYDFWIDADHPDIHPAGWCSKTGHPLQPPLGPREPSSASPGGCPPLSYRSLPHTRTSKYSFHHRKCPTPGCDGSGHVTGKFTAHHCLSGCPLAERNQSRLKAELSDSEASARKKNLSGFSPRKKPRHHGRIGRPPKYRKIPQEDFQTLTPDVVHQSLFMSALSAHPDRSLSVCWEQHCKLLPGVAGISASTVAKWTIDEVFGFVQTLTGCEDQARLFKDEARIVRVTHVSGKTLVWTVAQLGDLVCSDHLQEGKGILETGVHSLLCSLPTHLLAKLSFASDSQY
#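 L3MBTL1 50 nM + b-AHA-H3(1-15)K9me1 75 nM, 30 min RT; compound added, 30 min RT; streptavidin donor/Ni-chelate acceptor beads 10 ug/mL each final, 30 min RT dark; AlphaScreen read.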
# BAZ2B inh = qHTS Assay for Inhibitors of BAZ2B; AlphaScreen BAZ2B-H3K14Ac peptide displacement; Potency, µM (series often up to 114 µM), inactives show at the top dose activity change, negative = inhibition, most hits filed as inhibitors; actives 4.4% (n = 360,000); AID 504333, 2011; also: potency is read from the fitted curve at half-maximal effect; % is scaled to controls: 0 for no effect and ±100 for the full control effect; nearly all actives have a fitted effect of over 60% in size
#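 Multi-concentration screen (max 110 uM) measuring displacement of acetylated histone H3 peptide from BAZ2B by AlphaScreen, using 50 nM protein, 50 nM peptide and 10 ug/mL streptavidin donor plus Ni-chelate acceptor beads.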
# JMJD2A Tudor = qHTS Assay for Inhibitors of JMJD2A-Tudor Domain. Lysine-specific demethylase 4A (Homo sapiens), O75164. AlphaScreen JMJD2A-Tudor / H3K4me3 peptide binding. Potency, µM (top dose mostly 114 µM), inactives show top-dose activity change, negative = inhibition, usual class: inhibitors. actives 4.4% (n = 390,000). AID 504339, 2011; also: potency is read from the fitted curve at half-maximal effect; % is scaled to controls: 0 for no effect and ±100 for the full control effect; nearly all actives have a fitted effect of over 50% in size
# HP1b chromo inh = HTS for Inhibitors of HP1-beta Chromodomain Interactions with Methylated Histone Tails; Chromobox protein homolog 1 (Homo sapiens), P83916; AlphaScreen HP1-beta / biotin-H3K9me3 peptide binding; Potency, µM (titrated, usually from 114 µM), for the others: top-dose activity change, negative = inhibition, usual class: inhibitors; actives 0.56% (n = 390,000); AID 540317, 2011; also: potency is read from the fitted curve at half-maximal effect; nearly all actives have a fitted effect of over 70% in size
#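 Compound inhibition of the preformed complex between 50 nM HP1-beta and 50 nM biotinylated H3K9me3 peptide was read by AlphaScreen. Buffer was PBS pH 7.4 with 0.01% Tween-20. Incubations ran 30 min at room temperature, with 10 ug/mL donor/acceptor beads.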
# G9a block = qHTS Assay for Inhibitors of Histone Lysine Methyltransferase G9a. AID 504332, 2011. Histone-lysine N-methyltransferase EHMT2 (Homo sapiens), Q96KQ7. Potency, µM (series often up to 102 µM), inactives show at the top dose activity, negative = inhibition, hits mostly inhibitors. G9a H3K9 monomethylation, AlphaScreen, 2 h. actives 8.8% (n = 350,000); also: potency is read from the fitted curve at half-maximal effect; % is scaled to controls: 0 for no effect and ±100 for the full control effect; nearly all actives have a fitted effect of over 75% in size
#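 Enzyme 20 nM + cpd, 15 min RT; add b-H3K9 pep 500 nM / SAM 20 uM; 2 h RT; anti-H3K9me1 Ab 0.5 ug/mL + SA donor / anti-rabbit acceptor beads 20 ug/mL each, 10 min; AlphaScreen read.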
# PI5P4K alpha inh = qHTS for Inhibitors of phosphatidylinositol 5-phosphate 4-kinase (PI5P4K). Phosphatidylinositol 5-phosphate 4-kinase type-2 alpha (Homo sapiens), P48426. PI5P4Kalpha enzyme, ADP-Glo luminescence, 60 min; hits give low values. max response, %. actives 1.2% (n = 330,000); active = max response of -50% or lower; inconclusive = between -30% and -50%; inactive = -30% or higher; also: value at the top dose of about 77 µM; % is scaled to controls: 0 for no effect and ±100 for the full control effect
#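 Controls without substrate or without enzyme flank wells where PI5P4Kalpha converts substrate using 5 microM ATP (final). Incubation lasts 60 minutes at room temperature; ADP formed is read by ADP-Glo luminescence.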
# Numbers without * were called inactive; ? = inconclusive; · = not tested or not shown; ! = repeats disagree; [ ] = another dose, or the depositor's remark. In the library only some 11% were active in any assay of this set; here they are far more common. Unless noted, calls follow the shape of the dose curve; as a rule, active = well fitted inhibition curve with a large enough effect; inconclusive = small, poorly fitted or top-dose-only effect; inactive = no such curve, though single readings can be large or run the other way.
SMILES,L3MBTL1 inh,BAZ2B inh,JMJD2A Tudor,HP1b chromo inh,G9a block,PI5P4K alpha inh
CCN(CC)S(=O)(=O)c1cccc(C(=O)OCC(=O)N2CC(=O)Nc3ccccc32)c1,-2%,-19%,-21%,1%,20µM*,·
Cc1cccc(OCCCCCN2CCOCC2)c1,3%,-2%,1%,22%,18%[59 µM],8
COCCN1CCn2c(nc3cc(Nc4nnc(C)c5ccccc45)ccc32)C1,·,?,89µM*,34%,?,-6
CCOC(=O)C(=O)CC(=O)c1ccc2c(c1)OCCO2,-2%,50µM*,-26%,7%,20µM*,-3
O=C1c2ccccc2C(Nc2ccc3c(c2)OCCO3)N1Cc1ccc2c(c1)OCO2 (stereo unspecified),?,35µM*,40µM*,-25%,?,9
O=C(CN1CCCCCC1)Nc1cccc(Br)c1,0%,-2%,-8%,8%,-32%,0
CC(C)c1cc(-c2nc(-c3ccccc3)no2)n[nH]1,·,4%,3%,45%,5%[59 µM],·
CCOC(=O)C(=O)Nc1nc(-c2ccc3c(c2)CCN3C(=O)C2CC2)c(C)s1,·,?,-19%,14%,50µM*,4
Cc1ccc2nc(NC(=O)CSc3[nH]c(=O)ncc3C)sc2c1,·,-4%,-18%,19%,5%[59 µM],·
Cc1nn(C(=O)c2ccccc2F)c(C)c1S(=O)(=O)N1CCOCC1,·,-3%,-12%,31%[57 µM],?,·
Cc1ccc(C)c(N2CCN(c3c(CN4CCCC4)c(=O)oc4ccccc34)CC2)c1,·,-15%,-18%,-5%,5%[59 µM],·
CSc1nc(-c2cccs2)c(C#N)c(=O)[nH]1,1%,-20%,-6%,0%,45µM*,?
COCCNC(=S)Nc1ccc2nc(N3CCCC3)cc(C)c2c1,-6%,-1%,-18%,-9%,71µM*,2
COc1ccc(C(=O)N/N=C/c2ccc(OC)c(COc3ccc(F)cc3)c2)cc1,·,-27%,-10%,8%,·,-5
CN1CCN(C(=S)c2cn(Cc3ccccc3F)c3ccccc23)CC1,·,?,?,2%,40µM*,8
CC(C)C[C@@H](CN)NC(=O)c1nc[nH]c1C(=O)N[C@@H](C)C(=O)CNC[C@H](C)NC(=O)c1nc[nH]c1C(=O)N[C@@H](C)C(=O)O,·,·,50µM*,59%,·,?
COc1ccccc1NS(=O)(=O)c1cc(NC(=O)Nc2ccccc2)ccc1N1CCCCC1,-5%,-10%,-31%,?,10µM*,-13
COCCn1c(=O)cnc2cnc(Oc3ccccc3)nc21,·,·,·,·,4%[0.501 µM],·
CCN1CCN(CC(=O)Nc2c(OC)cccc2OC)CC1,·,18µM*,5µM*,45µM*,40µM*,8
O=C(Cn1c(SCCOc2ccccc2)nc2ccccc21)N1CCOCC1,·,2%,-1%,43%,-29%[59 µM],·
O=C1NC(=S)SC1=Cc1ccccc1Br,·,·,?,?,·,-72*
Clc1ccc(OCCn2ccnc2)cc1Cl,10%,50µM*,5.6µM*,?,·,2
NCCCC[C@@H](N)C(=O)O,·,·,·,·,28%[59 µM],·
O=C(Nc1cccc(NC(=O)c2nccc3ccccc23)c1)c1ccco1,-14%,-22%,-30%,1%,45µM*,·
Cc1cccc(N2CC(c3nc4ccc(C)cc4[nH]3)CC2=O)c1 (stereo unspecified),·,-2%,-15%,15%,9%[59 µM],·
SMILES,L3MBTL1 inh,BAZ2B inh,JMJD2A Tudor,HP1b chromo inh,G9a block,PI5P4K alpha inh
COc1ccc(CC(=O)OCC(=O)Nc2ccc3[nH]c(=O)[nH]c3c2)cc1,6%,9%,-10%,19%,?,1
O=C(Cc1ccccc1)Nc1ccc(N2CCOCC2)cc1N1CCOCC1,-6%,5%,-24%,26%,?,0
O=c1cnnc(N/N=C/C2CC=CCC2)[nH]1 (stereo unspecified),·,8.9µM*,32µM*,40%,56%,0
O=C1NC(=O)/C(=C/c2ccco2)N1,2%,9%,-1%,45%,6%[0.501 µM],·
COc1ccc(-n2c3c(cc(C(=O)NNc4ccccc4C)c2=O)C(=O)CC(C)(C)C3)cc1,·,·,-11%,8%,50µM*,5
O=[N+]([O-])c1ccccc1N=NNc1ccccc1,·,·,20µM*,?,·,8
Cc1ccc(NC(=O)c2c(C)nn(-c3ccccc3)c2-n2cccc2)c(Cl)c1,·,-1%,-10%,27%,14%[59 µM],·
CC1CC(C)CN(CCOc2ccc(Br)cc2)C1 (stereo unspecified),1%,?,28µM*,?,11µM*,4
Cc1cc(/C=N/n2cnnc2)c(C)n1-c1ccc(OCc2ccccc2F)cc1,-16%,?,56µM*,?,?,·
O=C(CN1CCN(c2ccc(O)cc2)CC1)NC(=O)NCc1ccco1,-24%,-36%,-13%[57.1 µM],?,7.9µM*,-9
O=C(CCc1ccccc1)c1ccc2c(c1)OCCCO2,·,139%,151%,191%,208%,4
COCCn1c(=S)[nH]c2cc(C(=O)NCc3ccccc3)ccc2c1=O,·,·,·,·,·,-10
CCC(=O)Nc1ccc(Cl)c(NC(=S)NC(C)=O)c1,3%,-8%,0%,8%,28µM*,5
CCC(Sc1nc2ccccc2c2nc(CCc3c(C)n[nH]c3C)nn12)C(=O)Nc1ccc(F)cc1 (stereo unspecified),·,-3%,-15%,31%,0%[59 µM],·
CCOC(=O)C1CCC(CN(Cc2ccc(Cl)cc2)S(=O)(=O)c2ccc(Br)cc2)CC1 (stereo unspecified),·,15%,-6%,26%,7%[59 µM],·
CCOc1ccccc1NC(=O)COc1coc(CN2CCCc3ccccc32)cc1=O,-21%,?,?,-20%,50µM*,-6
Cc1ccc(O)c(NC(=O)CSc2n[nH]c(-c3ccccc3)n2)c1,·,-27%,-24%,22%,9%,-6
CCOc1ccccc1CNC(=O)CCCN1C(=O)c2cccnc2Oc2ccc(Cl)cc21,·,-6%,-27%,5%,-2%[59 µM],·
O=C(CSc1nnc(-c2ccc(O)cc2)n1Cc1ccco1)c1ccccc1,·,-9%,-10%,52%,50µM*,-14
